The supplement of paper PMC6555819

tested on: VDR:RXRa (NR concentration 270 nM, RXRa partner concentration 90 nM); assay: PBM binding z-score (relative to random genomic background probes); higher = stronger binding; sequences stand for … in GC…GCGATTGACAGCGTAGAATGAAGG
Method: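 Protein-binding microarray (Agilent 4x180K custom design, double-stranded 60-nt probes: 5' GC cap, 34-nt variable region, 24-nt constant primer region; full probe sequence given). Purified or IVT nuclear receptor:RXRα heterodimers (3:1 NR:RXRα, mostly 270:90 nM) or homodimers were incubated for 1 h in PBS with 2% milk and no ligand, then detected with Alexa488 antibodies. Fluorescence from o1-orientation probes (~5 replicates averaged) was converted to z-scores against 500 random hg19 background probes. Variable regions are seed direct-repeat (DR0–DR5) sites, all their single-nucleotide variants and half-site ablations.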

Sequence | PBM binding z-score
CCGACTGGGGCATAAGGTTAGCATAAGCCAGCCC | -0.409
CAAACTAGCTCAAGGTCAAAGTCGGTTTGTGCCA | 4.51
ATACGTAGGTTAGCTGGGGTCATTCAGACTAGGC | 6.12
TCGAGTAGGTTACCAATGGTGCATTCAGCTTTCT | 0.228
AGAATGAGGTTAAGATGAGGGAAACAGAATACAT | 1.43
GCTCGGAGGACGAGGTCAGAGCTTTGTCCGTAGA | 2.2
ATATGTAGGTTAAGGGTCTTTCAGGTTGGTTCGC | 1.79
GCTCGGAGGACAAGGTCAGAGCCTTGTCCGTAGA | 1.43
TCAGCTAGGTCAGTTGGTCAGCTAACGAGCTGCC | 0.211
TAGCGTAGGTCATGGGCCAGTATACCACGCGAAC | 2.24
GCGGCTGGGGCATCAGCAGGTTACCATAACTTAA | -0.259
CCTAGGAGGACAACAGGAGGTCAGAGCTGCCAGA | 2.09
CTCGAAAGGTCGTGCTCAGGTGACTATACCAAAC | 3.53
CTCGACAGGTCGTGCTCAGGTGAGTATACCAAAC | 0.597
CGAACTAGGTCATCCAGGACACTGAATACATTGA | 5.27
CAAACTAGGTCAATGTCAAAGTCGGTTTGTGCCA | 1.58
TCTCGGAGGACACGAAAGGTCAGCGCTCGACATC | 3.67
CCTTACGGGTCAAGCTTATAGCACGGGTGGTACG | 3.11
CAAACTAGGTCAAATGTCAAAGTCGAGCCAACCA | 3.1
GCTTACGGGTCAAAGGTAATAGCATGAATAGAAT | 4.12

Sequence | PBM binding z-score
AGAATGAGCTTATACGTAGATCAGGGAAGAAAGT | -0.451
CATACAGGGTCAGCTAGGGCAGAGTAGGGACGGC | 4.55
GCAGACAGATGAAACGCAGGTAACTCAGGGTGGC | -0.643
CCTCGGAGCACAACAGGAGGTCAGAGCTGCCAGA | 1.32
CCGAGTAGGTTATGAGGCATTCAGGCAACGGTGA | -0.286
ACTATTCGTTGACTTAGGGCAACCGATACGACGC | 0.325
CCTCGGAGGAAAGAAGGTCAGAGCTGTCCGCTTT | 1.09
CCAGACAGGTGAAAGGTAAGTCAGTCTGGTACGC | 0.522
ACTTACGGGACAACGAGGTTATAGCACGCGTATA | 2.29
ACAAGCAGGCCAAGGGTCACTCAAGATTAGTCCG | 2.94
GTTCGGAGGACAAGGTCAGAGCTTTGTCCGTAGA | 1.42
CCTACTTGGCCACGAAAGGTCATTGATTCAGTGA | 4.14
ATCTCGAGGTAAAGATAGTTCAGTGAATGCAAAT | 1.23
TAGCATAGGTCATTGGGCCAGTATAGTACGCATC | 3.27
TCATATAGGTAAACAGGTGACAGTCCGTAAGTTA | 0.94
CCGACTGGGGCAGAAAGGTTAGCATACCATCCGG | 0.00712
TCTTGTAGATCAAAGGTTAAGAAGGCCGAAGCCT | 2.65
ATCTCTAGGTAAAGATAGTTCAGAGAATGCAAAT | 0.478
ATATGTAGGTTATCGGTTCATTCAGTTTGCGCAT | 3.97
CCTAGTTGGTCAGGAGGGCACACACCGGATATGA | 0.458
